Out of some 110,000 compounds screened, about 80 (0.07%) were called active.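 How the source made its calls: active means inhibition above the mean of the plate negative controls plus 5 SD (cut at about 13% in these data); inactive means the rest.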 Many of the other results were omitted from the sample, so actives are more common in it than they were.
experiment: blockers of IgG-bead uptake by macrophages – imaging, J774A.1 cells, IgG beads, primary screen (AID 1029); conditions: J774A.1 macrophage IgG-bead phagocytosis, at 5 µM, stronger effect = higher value;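 further: phagocytic index as fraction of beads internalized from green versus red external bead signal; plate controls were DMSO negative control for no effect and cytochalasin-D positive control for full effect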

SMILES	inhibition
CC(CC(=O)N1CCN(c2ccccc2)CC1)c1ccccc1 (stereo not given)	-3.13% (inactive)
COC(=O)c1c(NC(=O)CN2CCN(S(=O)(=O)c3ccccc3[N+](=O)[O-])CC2)sc2c1CCC(C)C2 (stereo not given)	-4.89% (inactive)
C/C(=N\NC(=O)c1ccc(CSc2nc(C)cc(C)n2)cc1)C1CCCCC1	-4.86% (inactive)
COc1ccc(OCc2cn3c(C)cc(C)nc3n2)cc1	-0.34% (inactive)
COc1ccc(Cc2nnc(N/N=C/c3ccccc3O)[nH]c2=O)cc1OC	-6.04% (inactive)
Cc1ccccc1Cn1nc(C)c(NC(=O)C(F)(F)F)c1C	-2.43% (inactive)
COC(C(=O)Nc1ccc(C(C)=O)cc1)c1ccccc1 (stereo not given)	-7.11% (inactive)
Cn1cc(C(=O)NCc2ccccc2F)cn1	1.49% (inactive)
Cc1ccc(-n2[nH]c(C)c(/C=N/NC(=O)c3cccc([N+](=O)[O-])c3)c2=O)cc1C	-4.72% (inactive)
CN(C)c1ccc(/C=N/NC(=O)c2ccc(Cn3cc(Br)cn3)o2)cc1	-0.35% (inactive)
COC(=O)c1ccccc1NS(=O)(=O)c1ccc2[nH]c(=O)[nH]c2c1	-2.75% (inactive)
CC(=O)c1ccc(NC(=S)NC(=O)CC(C)C)cc1	-4.19% (inactive)
COCCNC(=S)N/N=C/c1c(C)[nH]c2ccccc12	-8.64% (inactive)
COc1cc(NC(=O)Nc2ccc(C)cc2)cc([N+](=O)[O-])c1	-5.65% (inactive)
COCCNc1cc(NCCOC)c([N+](=O)[O-])cc1[N+](=O)[O-]	-0.9% (inactive)
O=C(/C=C/c1cnc2ccccc2n1)NC1CCCCCC1	-9.71% (inactive)
Cc1ccccc1OCC(=O)Nc1nc(C)c(C(=O)N(C)C)s1	-2.14% (inactive)
Cc1cccc(C)c1NC(=O)CSc1ccc([N+](=O)[O-])cn1	-2.92% (inactive)
Cc1ccnc(NC(=O)Cn2ccc([N+](=O)[O-])n2)c1	-6.53% (inactive)
CCC1CCc2c(sc(NC(C)=O)c2C#N)C1 (stereo not given)	-7.48% (inactive)

SMILES	inhibition
Cn1cnc(C(F)(F)F)c1-c1ccc([N+](=O)[O-])cc1	-12.1% (inactive)
CCCCOc1ccc(NC(=O)[C@@H]2CCCN2C(=O)C2CCN(S(=O)(=O)c3ccc(C)cc3)CC2)cc1	-3.36% (inactive)
S=C(NCc1ccc(Cl)cc1)NC1CCCCC1	-3.92% (inactive)
CCc1ccc(NC(=O)CC2C(=O)NCCN2C(=S)Nc2ccccc2)cc1 (stereo not given)	0.25% (inactive)
CCC1CCCCN1C(=S)Nc1ccc(C(C)=O)cc1 (stereo not given)	-9.4% (inactive)
CN(c1nc2ccccc2n2c(-c3ccco3)nnc12)S(=O)(=O)c1ccccc1	14.8% [artifact] (active)
O=C(CN1CCSCC1)N/N=C/c1ccc(F)cc1	-0.8% (inactive)
CCOC(=O)C1=C(C)NC(=S)NC1c1cccs1 (stereo not given)	-4.52% (inactive)
Cc1nc(-c2ccccc2)cn2c1nc1ccccc12	-5.21% (inactive)
CC1=C(C)CC(C(=O)NNC(=O)c2csc3c2CCC(C(C)(C)C)C3)C(C(=O)O)C1 (stereo not given)	-3.56% (inactive)
CCNS(=O)(=O)c1ccc(NC(=O)c2cncc(Br)c2)cc1	-7.43% (inactive)
CCN(CC)S(=O)(=O)c1cc([N+](=O)[O-])ccc1N=Nc1c(O)n(C)c2ccccc12	-7.04% (inactive)
COc1ccc(/C(C)=N/NC(=O)CCC(=O)Nc2ccc(Cl)cc2Cl)c(OC)c1	0.09% (inactive)
CCNc1ccc(C(=O)OCC(=O)N2c3ccccc3NC(=O)C2(C)C)cc1[N+](=O)[O-]	-2.95% (inactive)
O=C(/C=C\c1cn(-c2ccccc2)nc1-c1cccs1)N1CCOCC1	-5.61% (inactive)
CC1CN(S(=O)(=O)c2ccc(C(=O)Nc3sccc3C(N)=O)cc2)CC(C)O1 (stereo not given)	-5.22% (inactive)
O=C(NC1CCN(Cc2ccccc2)CC1)c1c(F)cccc1F	2.58% (inactive)
Cc1ccc(NC(=O)CSCC(=O)NC2CCCCC2)cc1	6.8% (inactive)
O=[N+]([O-])c1cccc(C2=NCCS2)c1	0.05% (inactive)
O=C(NNC(=S)NCc1ccccc1)c1ccc(OC(F)F)cc1	-3.86% (inactive)

SMILES	inhibition
O=C(Nc1ccccc1Cc1ccccc1)c1ccc2c(c1)SC1=NS(=O)(=O)CCN12	-3.83% (inactive)
N=C1C(=O)OCC1c1ccccc1NC(=O)CN1CCCCC1 (stereo not given)	-1.24% (inactive)
Cc1ccc(C2=NN(C(=O)CSc3nc(N)cc(N)n3)C(c3ccco3)C2)cc1 (stereo not given)	-1.98% (inactive)
Cc1ccc(C(=O)NC(C)c2ccccc2)cc1Br (stereo not given)	-1.23% (inactive)
COc1ccc(C/C(C)=N/NC(=O)c2cc(C)oc2C)cc1	-3.05% (inactive)
c1coc(-c2nc3nc4ccccc4n3nc2-c2ccco2)c1	-0.8% (inactive)
c1ccc(-c2cc3c(NCC4COc5ccccc5O4)ncnc3s2)cc1 (stereo not given)	-5.69% (inactive)
O=C(CN1CCSCC1)N/N=C/c1ccc(F)cc1F	117% (active)
Cc1ccc(CC(=O)Nc2ccc(OC(F)F)c(Cl)c2)cc1C	-0.42% (inactive)
Cc1ccc2c(c1)C1CN(C)CCC1N2C(=O)c1ccccc1NS(=O)(=O)c1ccc(F)cc1C (stereo not given)	-3.92% (inactive)
Cc1ccccc1N(C(=O)Cc1cccs1)C(C(=O)NC1CCCCC1)c1cn(C)nc1C (stereo not given)	-10.4% (inactive)
COC(=O)c1sc(N)c(C(=O)OC)c1COC(=O)CNS(=O)(=O)c1ccc(C)cc1	-11.5% (inactive)
CCn1ncc(CNC(=O)C2(C)CC2(Br)Br)c1C (stereo not given)	-2.71% (inactive)
COc1cc2c(cc1OC)C(Nc1ccc(S(N)(=O)=O)cc1)=NC(C)(C)C2	-2.77% (inactive)
COc1cc(/C=C/C(=O)N2c3ccccc3Sc3ccc(C(F)(F)F)cc32)cc(OC)c1OC	-3.45% (inactive)
CCc1ccc(C2N3CC4([N+](=O)[O-])CN2CC([N+](=O)[O-])(C3)C4(C)C)cc1 (stereo not given)	-13.9% (inactive)
COc1cc(/C=C/C(=O)O)cc(S(=O)(=O)Nc2ccccc2SC)c1OC	-5.74% (inactive)
Cc1ccc(SCCC(=O)NC(C(C)C)C(C)C)cc1	-6.42% (inactive)
CC(C)(C)C(=O)NC(NC(=S)Nc1ccc(S(N)(=O)=O)cc1)C(Cl)(Cl)Cl (stereo not given)	-10.5% (inactive)
COc1ccc(S(=O)(=O)NC(C)C)cc1C(=O)NC1CCCCC1	-3.85% (inactive)

Source: PubChem BioAssay AID1029 (Sanford-Burnham Center for Chemical Genomics, 2008)
